rCAG RNA binder – binders of r(CAG) RNA repeats, primary screen, biochemical, fluorescence. inhibition, % at 3 µM. r(CAG) RNA repeat, TO-PRO-1 dye displacement fluorescence. 370,000 compounds, 1.3% hits;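 active means inhibition above the plate cutoff, the mean of all test compounds on that plate plus 3 SD, cut at about 35% in these data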;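 further: 0% = DMSO alone and 100% = 100 µM mitoxantrone as full dye displacement; higher means more dye released from RNA so lower well fluorescence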
MPTP block – mitochondrial permeability transition pore inhibitors, primary screen, biochemical, isolated mouse mitochondria, absorbance | Ca2+ swelling absorbance, 30 min | inhibition, % at 10 µM | 360,000 compounds, 1.4% hits | AID 602449, 2012;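 active means inhibition of 50% or more, scaled per plate between neutral and stimulator controls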;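 further: 0% = DMSO wells given calcium and 100% = 1 mM EGTA wells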
ADAM17 inh – ADAM17 inhibitors, primary screen, biochemical, QFRET; Disintegrin and metalloproteinase domain-containing protein 17 (Homo sapiens), P78536; recombinant ADAM17, EDANS/DABCYL FRET peptide cleavage; inhibition, % at 6.95 µM; 370,000 compounds, 0.83% hits;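 active means inhibition above the mean of compounds lying between control limits plus 3 SD, set per campaign, cut at about 8.5% in these data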;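 further: 0% = DMSO-only wells as the low control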
proKLK7 act – proKLK7 zymogen activators, primary screen, biochemical, fluorescence intensity; purified proKLK7, EDANS-DABCYL substrate fluorescence; 100% is mature enzyme control, 0% vehicle; AID 652039, 2013; activation, % at 7 µM; 370,000 compounds, 0.9% hits;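 active means activation above the mean of all tested compounds plus 3 SD, computed per campaign excluding outliers beyond control limits, cut at about 13% in these data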
DSG3 Ab inh – inhibitors of pemphigus antibody binding to DSG3, primary screen, biochemical, bead-based, flow cytometry, scFv-GFP; Desmoglein-3 (Homo sapiens), P32926; DSG3-coupled beads, scFv-anti-DSG3-GFP binding; hits give low values; binding (percent of control), % at 10 µM; 310,000 compounds, 0.48% hits; AID 588358, 2011;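 active means binding more than 3 SD below its plate's average and above zero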;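 further: hits lower antibody fragment binding to DSG3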
ADAM10 inh – human ADAM10 inhibitors, primary screen, biochemical, QFRET, HTS. inhibition, % at 7 µM. 370,000 compounds, 0.62% hits. recombinant ADAM10, EDANS/DABCYL FRET peptide cleavage, 3 h. Disintegrin and metalloproteinase domain-containing protein 10 (Homo sapiens), O14672. AID 720582, 2013;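 active means inhibition above a per-campaign cutoff equal to the mean of compounds falling between control-based bounds plus 3 SD, cut at about 20% in these data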;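 further: 0% = DMSO wells while the 100% control is not disclosed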
Target sequence (O14672 214-748 limits assumed): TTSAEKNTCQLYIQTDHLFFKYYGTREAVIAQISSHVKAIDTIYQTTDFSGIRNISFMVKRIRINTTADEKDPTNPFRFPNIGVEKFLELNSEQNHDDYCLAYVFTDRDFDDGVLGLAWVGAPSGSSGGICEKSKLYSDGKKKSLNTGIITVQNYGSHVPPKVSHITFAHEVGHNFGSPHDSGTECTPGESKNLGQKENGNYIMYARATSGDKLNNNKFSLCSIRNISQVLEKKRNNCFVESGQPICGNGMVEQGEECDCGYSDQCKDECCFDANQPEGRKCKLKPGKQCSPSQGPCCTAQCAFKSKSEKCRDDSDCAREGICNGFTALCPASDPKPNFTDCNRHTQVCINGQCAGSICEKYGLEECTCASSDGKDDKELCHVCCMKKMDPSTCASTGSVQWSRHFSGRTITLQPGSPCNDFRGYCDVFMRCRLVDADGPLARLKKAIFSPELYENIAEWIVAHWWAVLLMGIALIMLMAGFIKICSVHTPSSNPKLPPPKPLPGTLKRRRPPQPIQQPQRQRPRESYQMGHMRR
KLK7 act conf – proKLK7 zymogen activators, confirmation, biochemical, fluorescence intensity, triplicate; 3,200 compounds, 68% hits; purified proKLK7, EDANS-DABCYL substrate fluorescence; scaled: vehicle 0, mature enzyme 100; shares compounds with proKLK7 act; activation, % at 7 µM;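 active means activation, as change over the incubation, above the mean of all tested compounds plus 3 SD, cut at about 13% in these data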
EDANS-DABCYL int – EDANS-DABCYL substrate optical interference, artefact control for kallikrein-7 zymogen activator project, biochemical, fluorescence intensity, high throughput. shares compounds with proKLK7 act. no enzyme, 4 h; solvent 0%, active enzyme control 100%. activation, % at 7 µM. 3,200 compounds, 80% hits;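 active means activation above the all-compound mean plus 3 SD, ignoring values outside control-based bounds, cut at about 4.8% in these data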;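 further: value is the 4 h activation minus the activation read at time zero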
ADAM10 confirm – human ADAM10 inhibitors, confirmation, biochemical, QFRET, triplicate | shares compounds with ADAM10 inh | ADAM10 QFRET peptide cleavage, EDANS fluorescence | inhibition, % at 6.95 µM | 2,100 compounds, 1% hits;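 active means inhibition above about 20% chosen separately for each screening run, limit read from the data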;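 further: 0% = DMSO wells and 100% = marimastat wells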
ADAM17 ctr – ADAM17 inhibitors, counter-screen for ADAM10 exosite inhibitor project, biochemical, QFRET, high throughput. shares compounds with ADAM10 inh. ADAM17 QFRET peptide cleavage, EDANS fluorescence. inhibition, % at 6.95 µM. 2,100 compounds, 0.5% hits. AID 743214, 2013;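 active means mean triplicate inhibition above the solvent-only control wells' mean plus 3 SD, cut at about 12% in these data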;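 further: 0% = DMSO wells and 100% = marimastat wells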
ADAM10 counter – ADAM10 inhibitors, counter-screen for ADAM17 exosite inhibitor project, biochemical, FRET, human ADAM10 | shares compounds with ADAM17 inh | inhibition, % at 6.95 µM | AID 743256, 2014 | 2,900 compounds, 47% hits | recombinant ADAM10, EDANS/DABCYL FRET peptide cleavage, 3 h;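 active means mean inhibition over the triplicate runs exceeds the activity threshold set in the earlier primary screen, cut at about 20% in these data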;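 further: 0% = DMSO wells and 100% = marimastat wells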
ADAM17 confirm – ADAM17 inhibitors, hit retest, confirmation, biochemical, QFRET peptide cleavage; 2,900 compounds, 65% hits; shares compounds with ADAM17 inh; recombinant ADAM17, EDANS/DABCYL QFRET peptide cleavage; inhibition, % at 6.95 µM;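 active means mean inhibition across replicates above the hit cutoff set in the primary screen, cut at about 8.5% in these data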;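 further: 0% = DMSO wells and 100% = marimastat wells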
An asterisk follows results filed as active; i = inactive; nt = no result shown. Hits are enriched below; roughly 4.7% of the tested compounds scored in any of these assays.

SMILES	rCAG RNA binder	MPTP block	ADAM17 inh	proKLK7 act	DSG3 Ab inh	ADAM10 inh	KLK7 act conf	EDANS-DABCYL int	others
COC(=O)C1=C(C)N(Cc2ccc(C(F)(F)F)cc2)C(=NCc2ccc3c(c2)OCO3)NC1c1cccc(Cl)c1 (stereo not given)	6.2	nt	4.2	0.3	nt	9.1	nt	nt
O=C(Nc1ccc(F)cc1)Nc1c(-c2ccc(F)cc2)nc2ncccn12	6.9	nt	-9.7	14.7*	nt	-37.1	4.6	5.1*
Nc1ccc2nn(-c3ccc(F)cc3)nc2c1	7.6	1.0	-219.1	45.4*	107.0	i	66.3*	76.8*
Cc1c2ccccc2cc[n+]1CCCS(=O)(=O)[O-]	2.1	-0.2	-10.6	-0.1	103.2	-27.3	nt	nt
C[C@@H]1C(c2ccc(F)cc2)=NN(c2ccccc2)[C@H]1C(=O)N1CCOC1=O	5.6	-0.2	-12.0	21.3*	106.7	-46.0	12.6*	24.1*
O=[N+]([O-])c1ccc(S(=O)(=O)Nc2ccc(-c3csc(-c4ccccc4)n3)cc2)cc1	78.6*	nt	17.3*	0.0	nt	34.4*	nt	nt	ADAM10 confirm=12.3;ADAM17 ctr=4.0;ADAM10 counter=33.6*;ADAM17 confirm=16.8*
C=CCNc1cccc2c1S(=O)(=O)N[C@H](C)CO2	1.3	nt	-0.7	0.8	nt	-4.7	nt	nt
O=C1/C(=C/c2cccs2)SC(=S)N1CCCC(=O)N(CCO)c1ccccc1	1.4	3.5	1.1	-0.2	nt	23.7*	nt	nt	ADAM10 confirm=-0.5;ADAM17 ctr=0.5
O=C1Cn2c(nc3ccccc32)-c2ccccc2N1	6.2	-1.4	1.5	-14.8	103.2	-10.2	nt	nt
COCCn1c(=NC(=O)c2ccc(S(=O)(=O)N3CCc4ccccc4C3)cc2)sc2cc(S(N)(=O)=O)ccc21	33.9	-17.3	-175.8	304.8*	110.0	-489.4	63.0*	80.0*
O=C(CN1CCN(C(=O)c2cccc(S(=O)(=O)N3CCCC3)c2)CC1)Nc1ccc(F)cc1	1.7	0.6	-3.3	0.1	101.9	-22.2	nt	nt
O=C(NCc1nnc(SCC(=O)N2CCCC2)o1)c1ccccc1F	-1.5	1.8	-6.9	62.0*	nt	-5.8	0.4	0.7
COc1cccc(NC(=O)Nc2nnc(Cc3ccc(OC)c(OC)c3)s2)c1	29.3	0.5	-2.8	0.0	99.2	1.9	nt	nt
CCOC(=O)[C@]12CCCC=C1N(Cc1ccc(OC)cc1)C(=O)[C@@H]2CC(=O)NCCCOC	0.1	nt	-6.5	0.5	nt	-4.3	nt	nt
COc1ccc(OCC(=O)Nc2ccc(N3CCN(C(=O)c4ccco4)CC3)cc2)cc1	-4.1	3.4	0.5	0.1	109.0	8.5	nt	nt
Cc1nn(-c2ccccc2)c(C)c1/C=N/NC(=O)c1cc(-c2cccc3ccccc23)n[nH]1	14.3	-4.9	7.9	-0.9	95.1	23.7*	nt	nt	ADAM10 confirm=5.8;ADAM17 ctr=2.1
C=CCn1c(SCC(=O)Nc2ccc(-c3nc4ccc(C)cc4s3)cc2)nnc1-c1ccccc1	10.2	2.7	-142.4	26.0*	94.6	i	66.8*	67.2*
O=C(Nc1nc(-c2ccccc2)cs1)c1ccc(S(=O)(=O)N2CCc3ccccc32)cc1	17.1	1.0	9.7*	14.0*	94.3	13.0	0.5	-2.3	ADAM10 counter=9.7;ADAM17 confirm=9.7*
CCOC(=O)c1cc2c(=O)n3cccc(C)c3nc2n(CCOC)c1=NC(C)=O	-3.6	1.4	i	15.2*	101.2	i	10.5	9.4*
COc1cc2c(C#N)c(N3CCOCC3)nc(N)c2c(N)n1	2.2	-1.0	-202.3	22.5*	103.5	i	21.4*	23.3*
CCCCS(=O)(=O)N1CCN(C(=O)C(=O)c2cccc(C(F)(F)F)c2)CC1	0.1	nt	-0.3	-0.1	nt	-0.5	nt	nt
O=C(/C=C/c1ccc(Cl)cc1Cl)c1nc2ccccc2[nH]1	3.9	-1.8	-0.7	0.5	100.3	4.8	nt	nt
CCN(CC)CCCNc1oc(-c2cccc(Cl)c2)nc1C#N	3.3	-1.2	-190.2	41.4*	102.0	i	8.8	18.1*
CC(=O)Nc1cncc(-c2cccc(C(=O)NCCN(C)C)c2)n1	-0.2	-0.7	-5.0	1.2	nt	-26.8	nt	nt
c1ccc(CCSc2ncnc3nc[nH]c23)cc1	-0.1	10.5	1.4	-0.1	92.4	2.0	nt	nt
CC[C@]12c3[nH]c4cc(-c5ccco5)ccc4c3CCN1C(=O)[C@@H](CC(=O)NCc1ccc(OC)c(OC)c1)C[C@@H]2C(=O)N1CCN(C(=O)C2CC2)CC1	8.1	2.6	-106.4	122.2*	94.6	-382.7	72.2*	83.6*
O=C(NC(=O)c1cccc(F)c1)OC[C@@H]1CCCN2CCCC[C@H]12	-1.7	-1.7	-2.9	-0.3	120.6	-12.7	nt	nt
CCOc1ccccc1-n1c(=S)sc2c(=O)n(-c3ccc(F)cc3)c(SCC(=O)O)nc21	25.4	0.5	-0.8	0.2	102.4	-7.2	nt	nt
O=S(=O)(c1cc(F)ccc1F)N1CCC2(CC1)OCCN2S(=O)(=O)c1cccs1	0.6	-0.8	-4.4	0.4	99.8	2.9	nt	nt
O=c1c(-c2ccccc2)coc2c(CN3CCCCC3)c(O)ccc12	1.0	0.7	-459.8	37.7*	112.0	i	64.6*	63.0*

Screening results as filed in PubChem BioAssay.
